# Data reported in PubChem BioAssay AID463173 (ICCB-Longwood Screening Facility, Harvard Medical School, 2010).
# In all, about 52,000 compounds went through this assay and about 4,300 (8.3%) were called active. Cut-off read from the data, not from the text of the source: active = survival mostly below about 52% (no sharp cut-off); inactive = mostly above about 56%. Shown is part of a subset that was picked to be rich in actives.
# System: DeltatarO mutant
# Assay: growth inhibition of S. aureus wild type versus tarO mutant, primary screen, teichoic acid synthesis inhibitors, RN4220, OD600 (AID 463173)
# Settings: OD600, 18 h, stronger effect = lower value, screened at 18.75 µg/mL (by protocol)
row,Structure (SMILES),survival
1,O=S(=O)(Nc1ccc2oc3c(c2c1)CCCC3)c1cc(Cl)ccc1Cl,33% (active)
2,COc1cc(NC(=O)CN(C)S(=O)(=O)c2ccc3c(c2)CCCC(=O)N3)cc(OC)c1OC,70% (inactive)
3,Cc1ccc(-c2nc(C(=O)Nc3cccc(C#N)c3)c3n2CCCCC3)cc1,88% (inactive)
4,CCOc1ccc(-n2c(=O)c3c(C)c(C)sc3n(CC(=O)C(C)(C)C)c2=O)cc1,121% (inactive)
5,CC1=C(C(=O)Nc2ccc(C)cc2C)C(c2cccn2C)n2ncnc2N1 (configuration not stated),91% (inactive)
6,Cc1cc(C)cc(OC(C)C(=O)Nc2c(C(=O)c3ccccc3)oc3ccccc23)c1 (configuration not stated),17% (active)
7,Cc1coc2cc3oc(=O)c(CC(=O)NCCc4ccccc4)c(C)c3cc12,84% (inactive)
8,CC1CCC(Nc2nc3c(-c4cccc(C(F)(F)F)c4)nnn3c3ccccc23)CC1 (configuration not stated),-3% (active)
9,Cc1ccc(-n2nc(CO)c(C(=O)NCc3cccs3)n2)cc1,92% (inactive)
10,COc1ccc(CN(Cc2ccco2)c2cnc(S(C)(=O)=O)nc2C(=O)Nc2ccc(F)cc2)cc1,49% (inactive)
11,Cn1nc(C(=O)N2CCN(c3cccc(Cl)c3)CC2)c2c1-c1ccccc1S(=O)(=O)C2,37% (active)
12,COc1cc(NC(=O)c2cc(Cl)ccc2Cl)ccc1NC(=O)c1cc2ccccc2o1,55% (inactive)
13,O=C(CSc1nccn1Cc1ccc(F)cc1)NCc1ccc(F)cc1,71% (inactive)
14,Cc1ccc(C)c(N2CCN(C(=O)c3cc4cc5ccc(C)cc5nc4o3)CC2)c1,90% (inactive)
15,CCCCSC1=NC(C)(C)CC(C)O1 (configuration not stated),79% (inactive)
16,CCOC(=O)c1oc2ccc(S(=O)(=O)n3nc(-c4cc(OC)c(OC)c(OC)c4)cc3N)cc2c1C,73% (inactive)
17,COc1ccc(C(=O)Nc2nnc(S(=O)(=O)N3CCCc4ccccc43)s2)cc1,49% (inactive)
18,COc1ccc(-c2nn(-c3ccccc3)cc2C2NC(=O)NC(C)=C2C(=O)OC(C)C)cc1Cl (configuration not stated),106% (inactive)
19,CCc1ccc2oc(-c3ccc(C)c(NC(=O)Cc4ccccc4)c3)nc2c1,145% (inactive)

row,Structure (SMILES),survival
1,Cc1oc2c(cc(NS(=O)(=O)c3ccc(F)cc3)c3ccccc32)c1C(=O)OCc1ccccc1,54% (inactive)
2,COc1ccccc1NC(=O)Cn1nnc(C(=O)NCc2ccc3c(c2)OCO3)c1N,103% (inactive)
3,COc1ccc(C2=CC(c3ccc(F)cc3)n3ncc(C(=O)Nc4ccc(C)cc4)c3N2)cc1 (configuration not stated),106% (inactive)
4,Cc1ccc(OCC(=O)Nc2ccc3nc(SCC(=O)N4CCOCC4)sc3c2)cc1,86% (inactive)
5,Cc1ccc(CN(C(=O)COc2ccc(Br)cc2)c2ccccn2)o1,62% (inactive)
6,O=C(/C=C/c1ccco1)NC(=S)Nc1ccccc1O,100% (inactive)
7,CCN1CCN(c2nnc(-n3cccc3C(=O)NCc3ccccc3OC)s2)CC1,46% (active)
8,COc1ccccc1N1CCN(C(=O)C(CCSC)NS(=O)(=O)c2ccc3c(c2)oc(=O)n3C)CC1 (configuration not stated),87% (inactive)
9,Cc1cc(C)c(S(=O)(=O)Nc2ccc3oc(C)c(C(=O)OC(C)C)c3c2)cc1C,48% (active)
10,O=c1[nH]c(SCc2c(F)cccc2Cl)nc2c1CCC2,74% (inactive)
11,COc1ccccc1NC(=O)c1sc2nc3c(cc2c1N)CN(Cc1ccccc1)CC3,101% (inactive)
12,COc1cc(NC(=O)CCc2c(C)nn(-c3ccc(N4CCCCC4)nn3)c2C)cc(OC)c1OC,95% (inactive)
13,COc1ccc(-c2cc(C(=O)Oc3ccc(C)cc3)c3cc(C)ccc3n2)cc1,22% (active)
14,Cc1ccc(C2=NN(CC(=O)NCCc3ccc(Cl)cc3)C(=O)CC2)cc1,117% (inactive)
15,Cc1cccc(NC(=O)CSc2ccc(-c3sc(-c4ccccc4)nc3C)nn2)c1C,33% (inactive)
16,C=CCc1ccccc1OCCSc1nc(-c2ccccc2F)nc2cc(=O)[nH]n12,99% (inactive)
17,O=C(O)c1c2c(nc3ccc(F)cc13)CCCC2,89% (inactive)
18,CCN(c1ccccc1)c1nnc(NC(=O)Nc2ccc(Br)c(C)c2)s1,89% (inactive)
